# The panel holds about 83,000 compounds, 20% with a hit somewhere; the sample as a whole holds those more often.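 A percent growth of 40 corresponds to 60% growth inhibition; 0 means no net growth; -100 means all cells died. Active threshold: below 10.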 Values without a mark were called inactive. Calls of active or inactive are those of the source.
# Legend:
# Assay in all cases: NCI-60 one-dose screen, 48 h (100 = growth as untreated, 0 = no growth, -100 = all killed)
# Conditions in all cases: 10 µM unless noted
# [1] = tested on: RPMI-8226 leukemia
# [2] = tested on: OVCAR-8 ovarian
# [3] = tested on: OVCAR-5 ovarian
# [4] = tested on: OVCAR-4 ovarian
# [5] = tested on: SK-OV-3 ovarian
# [6] = tested on: IGROV1 ovarian
# [7] = tested on: OVCAR-3 ovarian
# [8] = tested on: HS 578T breast
# [9] = tested on: NCI/ADR-RES ovarian
# [10] = tested on: BT-549 breast
# [11] = tested on: MDA-MB-435 melanoma
# [12] = tested on: SW-620 colon
# [13] = tested on: MCF7 breast
# [14] = tested on: HCT-116 colon
# [15] = tested on: HCC-2998 colon
# [16] = tested on: KM12 colon
# [17] = tested on: T-47D breast
Compound,growth [1],growth [2],growth [3],growth [4],growth [5],growth [6],growth [7],growth [8],growth [9],growth [10],growth [11],growth [12],growth [13],growth [14],growth [15],growth [16],growth [17]
COc1ccc2nc(-c3ccc(-c4noc(-c5ccc(Cl)cc5)n4)cc3)[nH]c2c1,101%,74.1%,92.6%,-25.9% (active),90.7%,78.1%,64.9%,62.1%,47.1%,74.8%,60.2%,49.6%,46.4%,51.3%,93.6%,53.3%,–
O=C(c1ccc(OCCN2CCCCC2)cc1)c1c(-c2ccc(O)cc2)sc2cc(O)ccc12,82.9%,86.8%,124%,72.8%,100%,76.1%,91.8%,–,91.5%,66.4%,90.5%,98.2%,31.9%,76.2%,103%,103%,65.5%
COc1cc2ccc(C(C)=O)cc2cc1OC,105%,–,92.3%,120%,95.6%,106%,100%,97.1%,103%,–,–,–,97.9%,103%,–,105%,93.1%
O=C(/C=C/c1ccco1)c1ccccc1O,92.4%,104%,101%,106%,115%,104%,–,120%,97.7%,95.6%,113%,99.7%,41.3%,96.8%,84.4%,99.8%,77.7%
COc1ccc(-c2cnnn2-c2nonc2-n2cccc2)cc1,27.9%,31.3%,37.2%,42.9%,-4.76% (active),28.9%,-38.9% (active),-1.93% (active),6.88% (active),47.6%,–,19.1%,14.5%,8.3% (active),6.73% (active),3.78% (active),44.8%
O=C(CCCN1CCC(O)(c2ccc(Br)cc2)CC1)c1ccc(F)cc1,73.4%,79.3%,80%,64.7%,86%,74%,90%,–,74%,60.6%,65.4%,78.1%,70.4%,38.9%,71%,83.5%,70.5%
COc1cc(NC(=O)CSc2nc3ccc(Cl)cc3c(=O)n2Cc2ccccc2)cc(OC)c1OC,–,68.7%,85.4%,81.1%,72%,84.9%,77.7%,47.4%,67.7%,31.2%,78.2%,81.6%,70.2%,51.6%,90.5%,51.5%,55.7%
NNc1ccc(S(N)(=O)=O)cc1,82.4%,–,102%,110%,104%,110%,111%,110%,94.2%,101%,–,97.3%,98%,90.7%,86.8%,105%,89.4%
CCC(=O)OCc1ccc(OC)cc1,107%,102%,95%,107%,108%,102%,110%,135%,99.4%,104%,–,111%,107%,98.7%,–,137%,103%
CCCCCCCCCCCC1=NC(C)(C)CN1CCO,–,78.1%,92%,72.6%,97%,38.5%,81%,59.3%,90.3%,80.6%,8.66% (active),23.1%,30.3%,17.8%,-17.5% (active),29.1%,65.2%
